The values below come from the OligoGym collection.
Note: reference of the scale not given here.

The target of one test is ZNF583. The test can be described thus: pooled miR-30 sensor sort-seq; sequence = guide strand. The conditions noted are these: shRNA.
TTTCTTTTCTACATAGACTTTC displayed a sensor-assay potency score (higher = more potent) of -0.596.

As to TATATCAAAGATTGTATCCTGG, the sensor-assay potency score (higher = more potent) was found to be 0.513.

TTTTTTACATTCTTTACACTGA gave a sensor-assay potency score (higher = more potent) of 0.132.

As to TTCTCCAACATCACTTTCCTGT, the sensor-assay potency score (higher = more potent) came to 0.0692.

Take TTTCTTTTGTGGTTCATGCTTA: the sensor-assay potency score (higher = more potent) was determined as 0.129.

TACCTCTTGACTTCCCAGCTGG displayed a sensor-assay potency score (higher = more potent) of 0.168.

TTCGGTAACTTTTCTTTTGTGG yielded a sensor-assay potency score (higher = more potent) of 0.115.

In turn, TTCTTCATATGTCTCTTGCTTT came in with a sensor-assay potency score (higher = more potent) of -0.61.

TTTTACATTCTTTACACTGATA registered a sensor-assay potency score (higher = more potent) of -0.826.

In turn, TATAACTAAGATGTCTTGCTCC showed a sensor-assay potency score (higher = more potent) of 0.322.

Turning to TTTTCTACATAGACTTTCCTAT, the sensor-assay potency score (higher = more potent) is -0.369.

Consider TTGACTAAGATGTACCTCTTGA, for which the sensor-assay potency score (higher = more potent) came to 0.141.

A further test addresses ZNF592. The description is as above. The conditions noted are these: shRNA.
TTGAACTCCAAAGCTTCCCCGA gave a sensor-assay potency score (higher = more potent) of -0.465.

Sequence TGATGCAGCAACACTGTGGGGG had a sensor-assay potency score (higher = more potent) of 0.194.

On to TTGTCCTCTGGAAATGTGCAGC, for which the sensor-assay potency score (higher = more potent) is -0.92.

In turn, TAATGTGGTCTTTCTCCGCTTC had a sensor-assay potency score (higher = more potent) of -0.0177.

ATTCTCTCTAGTCTCCATGGGC: the sensor-assay potency score (higher = more potent) is -0.404.

Consider TTGAAGACCATTTCACAGGAGC, for which the sensor-assay potency score (higher = more potent) is -0.241.

TTAGTGACACTAGCCACTCTTT had a sensor-assay potency score (higher = more potent) of -0.994.

Take TTCTGCACGAACAAGAGTGGGC: the sensor-assay potency score (higher = more potent) was -0.174.

Sequence TTGTTGAAGACCATTTCACAGG registered a sensor-assay potency score (higher = more potent) of -0.934.
